Results reported in PubChem BioAssay (Tox21).
Results filed as inconclusive are left out. Active and inactive are the calls of the source. Unless noted, calls come from the whole dose curve.

Assays:
[1] = Nuclear factor erythroid 2-related factor 2/antioxidant responsive element (Nrf2/ARE) small molecule agonists: qHTS cell viability counter screen in human keratinocytes (AID 1919968; active = well fitted curve in the direction sought with a large enough effect in the repeat runs; an effect the other way counts as inactive or inconclusive; note: nearly all actives have a fitted effect of over 55% in size)
In short: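 Stably transfected HaCaT (KeratinoSens), 1,500/well. Test agents in DMSO were applied for 23 h, 37 C/5% CO2. CellTiter-Fluor was incubated 1 h before the fluorescence read.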

[2] = Nuclear factor erythroid 2-related factor 2/antioxidant responsive element (Nrf2/ARE) small molecule agonists: luciferase reporter gene qHTS assay in human keratinocytes (AID 1919969); note: nearly all actives have a fitted effect of over 35% in size
[3] = biological target: Gonadotropin-releasing hormone receptor (Homo sapiens) (UniProt P30968); assay: Human gonadotropin-releasing hormone receptor (GnRHR) small molecule agonists, calcium flux assay in GnRHR-HEK293 cells (AID 1920063); note: nearly all actives have a fitted effect of over 35% in size
Sequence of Gonadotropin-releasing hormone receptor (Homo sapiens) (P30968 whole entry, looked up): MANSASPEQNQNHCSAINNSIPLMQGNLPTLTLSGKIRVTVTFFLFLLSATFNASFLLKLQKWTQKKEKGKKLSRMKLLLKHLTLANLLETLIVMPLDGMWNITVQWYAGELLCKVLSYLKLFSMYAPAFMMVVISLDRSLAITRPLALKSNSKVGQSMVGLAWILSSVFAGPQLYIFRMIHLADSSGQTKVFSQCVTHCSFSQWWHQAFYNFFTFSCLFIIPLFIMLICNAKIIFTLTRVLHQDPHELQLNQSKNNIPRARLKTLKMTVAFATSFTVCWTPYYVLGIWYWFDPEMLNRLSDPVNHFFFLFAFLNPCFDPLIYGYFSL
In short: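 Stable human GnRHR HEK293 line. 18 h plating, then calcium dye for 1 h at 37 C. Agonist-mode compound addition from DMSO stocks; fluorescence monitored 3 min.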

[4] = biological target: KiSS-1 receptor (Homo sapiens) (UniProt Q969F8); assay: Human kisspeptin (KISS1R) small molecule agonists, calcium flux assay in KISS1R-HEK293 cells (AID 1920064; active = well fitted curve in the direction sought with a large enough effect in the repeat runs; an effect the other way counts as inactive or inconclusive)
Sequence of KiSS-1 receptor (Homo sapiens) (Q969F8 whole entry, looked up): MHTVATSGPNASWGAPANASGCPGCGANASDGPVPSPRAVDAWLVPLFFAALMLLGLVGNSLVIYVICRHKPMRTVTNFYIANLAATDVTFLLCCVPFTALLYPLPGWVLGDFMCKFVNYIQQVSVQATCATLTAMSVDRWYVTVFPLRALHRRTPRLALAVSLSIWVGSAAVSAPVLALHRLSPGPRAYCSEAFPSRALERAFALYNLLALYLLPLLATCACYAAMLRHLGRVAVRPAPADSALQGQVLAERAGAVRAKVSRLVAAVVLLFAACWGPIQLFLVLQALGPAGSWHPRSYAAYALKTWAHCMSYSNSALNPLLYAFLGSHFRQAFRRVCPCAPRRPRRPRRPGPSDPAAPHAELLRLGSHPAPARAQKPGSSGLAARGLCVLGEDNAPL
In short: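 After overnight (18 h) culture at 37 C/5% CO2, human KISS1R-HEK293 cells received calcium dye for 1 h, then test compound; emission at 540 nm (excitation 480 nm) was tracked for 3 min.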

[5] = G protein-coupled receptor (GPCR) small molecule agonists, calcium flux assay: HEK293 wild type cell line counter screen (AID 1920065)
In short: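 Following 18 h incubation at 37 C/5% CO2, plates got calcium dye for 1 h; compounds, ATP or DMSO were then pinned in and fluorescence followed kinetically (480/540 nm).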

[6] = p53 small molecule agonists, cell-based qHTS assay with human liver microsomes: qHTS cell viability counter screen (AID 1963579); note: nearly all actives have a fitted effect of over 45% in size
In short: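 In this multiplexed counter screen, the reporter plates were subsequently treated with CellTiter-Glo so that cell viability, reflected by luminescence, could be recorded for p53RE-bla cells dosed 16 h with compounds under microsomal activation (HLM and NADPH).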

[7] = p53 small molecule agonists, cell-based qHTS assay with rat liver microsomes: qHTS cell viability counter screen (AID 1963580); note: nearly all actives have a fitted effect of over 45% in size
In short: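 Counter screen for cytotoxicity under metabolic activation: rat liver microsomes and NADPH, 0.5 mg/mL final each, added with compounds to p53RE-bla HCT-116 cells; 16 h at 37 C, then ATP luminescence read.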

[8] = p53 small molecule agonists, cell-based qHTS assay: qHTS cell viability counter screen (AID 1963581); note: nearly all actives have a fitted effect of over 45% in size
In short: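 qHTS counter screen: 16 h compound exposure at 37 C of p53RE-bla HCT-116 cells (4,000 per well, seeded 5 h prior), cell viability by ATP luminescence.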

[9] = biological target: 5-hydroxytryptamine receptor 2A (Homo sapiens) (UniProt P28223); assay: 5-hydroxytryptamine receptor 2A (HTR2A) small molecule antagonists, cell-based qHTS assay (AID 1963586); note: nearly all actives have a fitted effect of over 45% in size
Sequence of 5-hydroxytryptamine receptor 2A (Homo sapiens) (P28223 whole entry, looked up): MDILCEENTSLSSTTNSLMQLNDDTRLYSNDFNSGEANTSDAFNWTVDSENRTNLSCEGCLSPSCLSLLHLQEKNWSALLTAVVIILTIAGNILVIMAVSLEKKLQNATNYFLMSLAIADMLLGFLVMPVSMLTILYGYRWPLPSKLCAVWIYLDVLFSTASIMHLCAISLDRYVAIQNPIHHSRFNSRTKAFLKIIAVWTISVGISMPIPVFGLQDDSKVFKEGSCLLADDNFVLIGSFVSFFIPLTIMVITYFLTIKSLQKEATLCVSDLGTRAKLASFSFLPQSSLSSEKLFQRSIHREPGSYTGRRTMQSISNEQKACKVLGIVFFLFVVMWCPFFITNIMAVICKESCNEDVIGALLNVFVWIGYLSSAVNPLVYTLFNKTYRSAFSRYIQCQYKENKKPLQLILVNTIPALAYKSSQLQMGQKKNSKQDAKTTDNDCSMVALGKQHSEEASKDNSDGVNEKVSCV
In short: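 CHO cells stably expressing human HTR2A were plated for 18 h at 37 C, then loaded with calcium dye for 1 h. Compounds were preincubated 5 min at room temperature before DOI (4 nM solution) was added. Kinetic fluorescence was read for 3 min.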

[10] = biological target: 5-hydroxytryptamine receptor 2A (Homo sapiens) (UniProt P28223); assay: 5-hydroxytryptamine receptor 2A (HTR2A) small molecule agonists, cell-based qHTS assay (AID 1963587); note: nearly all actives have a fitted effect of over 30% in size
In short: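 HTR2A-CHO cells, plated 18 h at 37 C/5% CO2, dye-loaded 1 h at 37 C; compounds in DMSO added by pin tool (agonist mode). Intracellular calcium flux read as kinetic fluorescence on FDSS over 2 min at 1 s intervals.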

[11] = biological target: Muscarinic acetylcholine receptor M1 (Homo sapiens) (UniProt P11229); assay: Cholinergic receptor muscarinic 1 (CHRM1) small molecule antagonists, cell-based qHTS assay (AID 1963588); note: nearly all actives have a fitted effect of over 40% in size
Sequence of Muscarinic acetylcholine receptor M1 (Homo sapiens) (P11229 whole entry, looked up): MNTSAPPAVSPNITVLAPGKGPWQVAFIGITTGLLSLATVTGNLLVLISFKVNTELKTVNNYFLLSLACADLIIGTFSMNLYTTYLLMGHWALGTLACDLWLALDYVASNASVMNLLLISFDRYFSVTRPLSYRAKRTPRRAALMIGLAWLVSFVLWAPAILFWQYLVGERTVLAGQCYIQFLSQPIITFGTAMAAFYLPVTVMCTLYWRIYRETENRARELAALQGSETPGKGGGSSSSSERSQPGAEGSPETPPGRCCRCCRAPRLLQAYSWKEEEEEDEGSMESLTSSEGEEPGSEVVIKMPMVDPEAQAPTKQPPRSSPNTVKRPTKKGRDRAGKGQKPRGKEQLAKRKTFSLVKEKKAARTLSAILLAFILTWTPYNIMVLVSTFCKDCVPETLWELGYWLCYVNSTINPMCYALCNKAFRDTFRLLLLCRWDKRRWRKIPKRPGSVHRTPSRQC
In short: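 Compounds were tested at 15 concentrations in three independent runs. Dye-loaded CHRM1-CHO cells were exposed 5 min at room temperature before stimulation by acetylcholine added at 50nM. Intracellular calcium was read kinetically on FDSS for 3 min.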

[12] = biological target: Muscarinic acetylcholine receptor M1 (Homo sapiens) (UniProt P11229); assay: Cholinergic receptor muscarinic 1 (CHRM1) small molecule agonists, cell-based qHTS assay (AID 1963589); note: nearly all actives have a fitted effect of over 35% in size; note: potency is the fitted concentration of half-maximal effect
In short: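 Kinetic fluorescence (1 s intervals) of calcium-sensitive dye in human M1 CHO cells after compound addition; cells pre-incubated 18 h at 37 C/5% CO2 and dye-loaded 1 h.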

[13] = cAMP Responsive Elements (CRE) small molecule agonists, cell-based qHTS assay (AID 1963590)
In short: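 Test agents in DMSO were incubated 3 h at 37 C/5% CO2 with CRE-bla HEK 293T cells seeded 18 h earlier; LiveBLAzer B/G FRET substrate was added and read after 2 h at room temperature.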

[14] = cAMP Responsive Elements (CRE) small molecule antagonists, cell-based qHTS assay (AID 1963591; active = well fitted inhibition curve with a large enough effect in the signal ratio in the repeat runs, not every such curve was filed as active; the % refers to the signal ratio)
In short: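 Reporter line CRE-bla HEK 293T in dialyzed-FBS DMEM; cells preincubated 18 h, treated 3 h with compound plus NKH477 (0.25 uM final); LiveBLAzer FRET, 2 h RT.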

[15] = biological target: Beta-2 adrenergic receptor (Homo sapiens) (UniProt P07550); assay: Adrenergic beta2 receptor (ADRB2) small molecule antagonists, cell-based qHTS assay (AID 1963592); note: series mostly up to about 92 µM; nearly all actives have a fitted effect of over 50% in size
Sequence of Beta-2 adrenergic receptor (Homo sapiens) (P07550 whole entry, looked up): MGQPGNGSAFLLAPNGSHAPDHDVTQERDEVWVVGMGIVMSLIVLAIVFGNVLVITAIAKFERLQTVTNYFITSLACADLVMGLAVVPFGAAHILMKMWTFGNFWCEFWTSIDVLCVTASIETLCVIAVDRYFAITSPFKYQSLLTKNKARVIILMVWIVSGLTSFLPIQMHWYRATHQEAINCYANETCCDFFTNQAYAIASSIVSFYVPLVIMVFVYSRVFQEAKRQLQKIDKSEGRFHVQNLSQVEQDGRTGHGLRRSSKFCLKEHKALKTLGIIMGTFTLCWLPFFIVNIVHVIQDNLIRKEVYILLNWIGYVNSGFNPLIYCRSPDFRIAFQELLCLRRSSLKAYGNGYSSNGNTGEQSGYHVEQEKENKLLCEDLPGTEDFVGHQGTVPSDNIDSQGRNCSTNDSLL
In short: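 Assay format: CHO-ADRB2 cells, 18-20hr seeding at 37C/5% CO2, then compound plus 1nM isoproterenol agonist mix for 0.5hr RT. Homogeneous time-resolved fluorescence cAMP detection after 1hr, expressed as 665/615 nm ratio.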

[16] = biological target: Beta-2 adrenergic receptor (Homo sapiens) (UniProt P07550); assay: Adrenergic beta2 receptor (ADRB2) small molecule agonists, cell-based qHTS assay (AID 1963593);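 note: CHO cells stably overexpressing human ADRB2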
In short: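 CHO cells stably over-expressing ADRB2 were plated overnight at 37C, then dosed with compounds plus a stimulation mix containing 100uM IBMX and 25uM Ro-20-1724 for 0.5hr at room temperature. cAMP was measured by HTRF competition, 1hr.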

[17] = biological target: D(2) dopamine receptor (Homo sapiens) (UniProt P14416); assay: Dopamine D2 receptor (DRD2) small molecule agonists, cell-based qHTS assay (AID 1963594); note: nearly all actives have a fitted effect of over 35% in size
Sequence of D(2) dopamine receptor (Homo sapiens) (P14416 whole entry, looked up): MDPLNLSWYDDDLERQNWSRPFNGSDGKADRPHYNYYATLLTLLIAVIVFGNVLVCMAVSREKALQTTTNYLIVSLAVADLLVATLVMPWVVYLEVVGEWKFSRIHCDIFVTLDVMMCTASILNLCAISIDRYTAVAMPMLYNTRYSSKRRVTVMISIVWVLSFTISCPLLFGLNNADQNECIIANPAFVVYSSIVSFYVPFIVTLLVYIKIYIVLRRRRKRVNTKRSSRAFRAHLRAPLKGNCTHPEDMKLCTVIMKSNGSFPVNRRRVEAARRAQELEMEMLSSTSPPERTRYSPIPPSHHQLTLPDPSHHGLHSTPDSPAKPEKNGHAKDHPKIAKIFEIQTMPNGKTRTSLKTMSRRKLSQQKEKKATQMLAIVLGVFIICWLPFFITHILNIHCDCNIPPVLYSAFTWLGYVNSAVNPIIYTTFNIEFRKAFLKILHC
In short: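 HEK293 cells stably expressing DRD2 were cultured 24 h at 37 C, then given Ro20-1724 (0.1 mM final) and compounds for 10 min at room temperature. NKH477 (200nM) was then added for 30 min. cAMP was read by HTRF.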

[18] = biological target: D(2) dopamine receptor (Homo sapiens) (UniProt P14416); assay: Dopamine D2 receptor (DRD2) small molecule antagonists, cell-based qHTS assay (AID 1963595; active = well fitted inhibition curve with a large enough effect in the signal ratio in the repeat runs, with a control signal flat; the % refers to the signal ratio)
In short: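 Cells were plated and grown for 24 h at 37 °C. Ro20-1724 (0.1 mM final) went in first, then compound for 10 min. NKH477 (200 nM) with quinpirole (12 nM) followed for 30 min at RT, then HTRF detection reagents for 1 h.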

Measured: Potency

O=[N+]([O-])c1nccn1CO[C@@H](CO)[C@H](O)CO
inactive: all assays above

C1COCO1
inactive: all assays above

Clc1sc(Cl)c(Cl)c1Cl
inactive: all assays above

OC/C=C/c1ccccc1
inactive: all assays above

N#Cc1ccccc1C#N
inactive: all assays above

N#CCCNCCC#N
inactive: all assays above

[Ca+2]
inactive: all assays above

CCc1ccccc1
inactive: all assays above

CCNCCO
inactive: all assays above

C/C=C(\C)C(C)=O
inactive: all assays above

CCCCCCCCCCCCSCCOCCO
active: [12] 37.9 nM
inactive: all other assays above

CC(C)(C)CCCCCCOC(=O)c1ccccc1C(=O)OCCCCCCC(C)(C)C
inactive: all assays above

CC(C)(CO)[N+](=O)[O-]
inactive: all assays above

CC(=O)C(=O)CC(C)C
inactive: all assays above
